We go through 33 compounds from ChEMBL document CHEMBL4513146, “CO-ADD screening of Karazin Kharkiv National University (Ukraine) compounds”.

Potency and affinity values are given separately.

Assay [1] relates to Staphylococcus aureus. Particulars: Concentration 32 ug.mL-1;; ASSAY_TEST Inhibition of Bacterial Growth; detection method Absorption (OD600); MEDIA CAMHB; plate type 384well; NBS; CORNING #3640; time 18 hr.
Assay [2] deals with Escherichia coli. The conditions noted are these: Concentration 32 ug.mL-1;; ASSAY_TEST Inhibition of Bacterial Growth; detection method Absorption (OD600); MEDIA CAMHB; plate type 384well; NBS; CORNING #3640; time 18 hr.

One may read the Inhibition as the change of the read-out against control, counted positive when it falls. For the compound `Cc1ccc(NC(=O)Cn2nc3ccc(SC(C)(C)C)nn3c2=O)c(Cl)c1`, the Inhibition was -0.06% in assay [1] and -7.75% in assay [2].
In the same order, the values of `COc1ccc(-c2cc3c4nn(CC(=O)Nc5cccc(C(C)=O)c5)c(=O)n4ccn3n2)cc1` are -6.93% and -6.63%.
The matching figures for `O=C(Cn1nc2c(Oc3ccccc3)nccn2c1=O)Nc1ccc(F)cc1F`: 6.01% and -8.04%.
In the same order, the values of `Cc1ccccc1N1CCN(c2nccn3c(=O)n(CC(=O)NCc4ccc(Cl)cc4)nc23)CC1` are 13.83% and -3.79%.
Consider `Cc1ccc(Oc2nccn3c(=O)n(CC(=O)Nc4cccc(Br)c4)nc23)cc1`, for which the results for the Inhibition in assay [1] and in assay [2] were 4.81% and -7.18%, respectively.
The matching figures for `Cc1ccc(N(Cc2ccccc2F)S(=O)(=O)c2ccc3nncn3c2)cc1`: -11.4% and -11.46%.
The matching figures for `COc1cccc(-n2ccn3c(SCC(=O)Nc4ccc(Br)cc4)nnc3c2=O)c1`: -2.74% and -7.77%.
With `CCOc1ccccc1NC(=O)Cn1nc2c(Oc3ccccc3)nccn2c1=O`, the Inhibition in assay [1] is given as 5.93%; in assay [2], -3.4%.
The matching figures for `CCc1cccc(NC(=O)Cn2nc3c(SC4CCCCC4)nccn3c2=O)c1`: -3.76% and -12.2%.
Consider `COc1ccccc1-n1ccn2c(SCC(=O)Nc3ccc4c(c3)OCO4)nnc2c1=O`, for which the Inhibition in assay [1] is on record as 7.67%; in assay [2], -8.08%.
As for `Cc1ccc(N(Cc2ccc(F)cc2)S(=O)(=O)c2ccc3nnc(C)n3c2)cc1`, the values for the Inhibition in assay [1] and in assay [2] were 0.5% and -5.57%, respectively.
On to `CCCN(C)c1nccn2c(=O)n(CC(=O)Nc3cccc(C(C)=O)c3)nc12`, for which the figures for the Inhibition in assay [1] and in assay [2] were 10.12% and -7.5%, respectively.
In the same order, the values of `COc1ccccc1Cn1c(=O)c2sccc2n2c(=O)n(Cc3cccc(Br)c3)nc12` are -9.99% and -1.02%.
In the same order, the values of `COc1ccc(-c2cc3c4nn(CC(=O)Nc5ccc(OC)cc5OC)c(=O)n4ccn3n2)cc1` are 6.72% and -3.4%.
The matching figures for `CCc1ccc(N(Cc2cccc(C)c2)S(=O)(=O)c2cccn3c(C)nnc23)cc1`: -11.31% and 0.34%.
For `CCOc1ccc(-n2ccn3c(SCC(=O)Nc4ccc5c(c4)OCCO5)nnc3c2=O)cc1`, the Inhibition in assay [1] was 4.27%; in assay [2], -9.56%.
The matching figures for `COc1ccc(C)cc1NC(=O)Cn1nc2c3cc(-c4ccc(Cl)cc4)nn3ccn2c1=O`: 8.09% and 3.41%.
The matching figures for `Cc1ccc(-n2ccn3c(=O)n(Cc4cccc(Cl)c4)nc3c2=O)cc1C`: 7.38% and 0.11%.
In the same order, the values of `O=c1c2sccc2n2c(=O)n(Cc3c(F)cccc3Cl)nc2n1Cc1cccs1` are 6.51% and 0.39%.
On to `O=c1c2nn(Cc3ccc(F)cc3)c(=O)n2ccn1-c1ccccc1`, for which the Inhibition in assay [1] is 14.99%; in assay [2], -4.05%.
As for `Cc1cc2nn(CC(=O)N3CCCC3)c(=O)n2c(Nc2ccc(C)c(F)c2)n1`, the Inhibition was 5.2% in assay [1] and -7.93% in assay [2].
On to `COc1ccc(Cn2nc3ccc(-c4ccc(Cl)cc4)nn3c2=O)cc1F`, for which the Inhibition in assay [1] was 12.92%; in assay [2], 0.48%.
In the same order, the values of `CC(C)NC(=O)Cn1nc2n(Cc3ccco3)c(=O)c3sccc3n2c1=O` are 9.36% and 3.27%.
Consider `CCOC(=O)c1ccc(NC(=O)Cn2nc3ccc(Sc4ccccc4)nn3c2=O)cc1`, for which the Inhibition in assay [1] is recorded as 9.67%; in assay [2] it was -3.7%.
In the same order, the values of `Cc1ccc(-c2cc3c4nn(CC(=O)Nc5cccc(Br)c5)c(=O)n4ccn3n2)cc1` are 8.15% and 0.32%.
In the same order, the values of `Cc1nnc2ccc(S(=O)(=O)N(Cc3ccccc3)c3ccc(F)cc3)cn12` are -4.97% and -1.95%.
In the same order, the values of `O=C(Cn1nc2c(SC3CCCCC3)nccn2c1=O)Nc1ccc(F)cc1` are 2.79% and -5.61%.
`COc1ccc(CNC(=O)Cn2nc3c(N4CC(C)CC(C)C4)nccn3c2=O)cc1` (stereo unspecified): the Inhibition is 7.67% in assay [1] and -5.82% in assay [2].
`Cn1c(=O)c2ccc(C(=O)NC3CCCC3)cc2n2c(SCC(=O)Nc3cc(F)ccc3F)nnc12`: the Inhibition in assay [1] was 8.34%; in assay [2] it was -3.62%.
In the same order, the values of `Cc1cc2nn(CC(=O)Nc3ccc(F)cc3C)c(=O)n2c(Nc2ccc(F)cc2)n1` are 9.22% and -3.34%.
Consider `Cc1ccc(-c2ccc3nn(CC(=O)Nc4ccc(C(C)C)cc4)c(=O)n3n2)cc1C`, for which the Inhibition in assay [1] was -10.47%; in assay [2], -13.87%.
The matching figures for `Cc1ccccc1Oc1nccn2c(=O)n(CC(=O)Nc3ccccc3C(F)(F)F)nc12`: 10.19% and 1.35%.
The matching figures for `Cc1nnc2c(S(=O)(=O)N(Cc3cccc(F)c3)c3ccc(C(C)C)cc3)cccn12`: 15.47% and -0.86%.
